Screening results (PubChem)
Sampled rows, rich in hits. Any-hit rate of the full collection: about 3.2%.
AMA1-RON2 inh: inhibitors of Plasmodium falciparum AMA1-RON2 interaction; AlphaScreen AMA1-biotinylated RON2 peptide binding; Potency, µM (titrated, usually from 58.2 µM), inactives show at the top dose activity change, negative = inhibition, most hits filed as inhibitors; AID 720542; 360,000 compounds, 0.2% hits;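 also: 0% = vehicle wells and -100% = peptide control; nearly all actives have a fitted effect of over 45% in size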
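AMA1 (3D7) with his tag at 25 nM final met compounds first, then biotinylated RON2 peptide at 25 nM; detection used donor plus acceptor beads, 10 µg/mL apiece, read by AlphaScreen after 30 min at room temperature.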
AmpC detergent: AmpC beta-lactamase inhibition with detergent present; P00811; AmpC hydrolysis of nitrocefin, absorbance 480 nm, 0.01% Triton; Potency, µM (highest dose often 114 µM), for inactives: at the top dose activity change, negative = inhibition, hits mostly inhibitors; 370,000 compounds, 0.041% hits; AID 485294;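 also: 0% = no-compound wells and -100% = no-enzyme wells; nearly all actives have a fitted effect of over 25% in size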
Target sequence (P00811 whole entry, looked up): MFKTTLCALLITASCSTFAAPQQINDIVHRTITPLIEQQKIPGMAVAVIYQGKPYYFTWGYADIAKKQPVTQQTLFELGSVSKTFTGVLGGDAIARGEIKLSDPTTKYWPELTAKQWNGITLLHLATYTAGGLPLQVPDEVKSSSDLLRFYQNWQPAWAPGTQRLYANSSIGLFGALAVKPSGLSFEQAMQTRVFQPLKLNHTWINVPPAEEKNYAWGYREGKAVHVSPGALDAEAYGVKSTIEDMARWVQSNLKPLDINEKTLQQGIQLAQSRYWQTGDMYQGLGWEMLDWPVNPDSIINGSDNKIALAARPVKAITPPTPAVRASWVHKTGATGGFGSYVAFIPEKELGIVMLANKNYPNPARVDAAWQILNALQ
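AmpC (5.3 nM in the dispensed reagent) in 20 mM phosphate pH 7.0 with 0.01% (detergent screen) or 0.0001% Triton X-100 was preincubated with compounds for 15 min at room temperature. Nitrocefin was then added from an 800 uM solution, and hydrolysis was followed at 480 nm.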
RE007 growth inh: less growth of the S. pombe RE007 Vpr strain | Potency, µM (series often up to 92.2 µM), for inactives: top-dose activity change, negative = less growth, usual class: inhibitors | 360,000 compounds, 0.21% hits | AID 651644 | S. pombe RE007 Vpr strain, BacTiter-Glo ATP luminescence, 24 h; active = well fitted falling curve with a large enough effect; inconclusive = small, poorly fitted or top-dose-only effect; inactive = no such curve, though single readings can be large or run the other way; also: nearly all actives have a fitted effect of over 50% in size
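Fission yeast RE007 carrying one integrated HIV-1 vpr copy, seeded at OD 0.01 in PMG+AL medium with 23 nL pinned compound. Grown 24 h at 30 degrees; viability read by BacTiter-Glo luminescence after 5 min.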
Sm TGR block: S. mansoni TGR enzyme inhibition. 360,000 compounds, 3% hits. purified TGR, DTNB reduction, TNB absorbance 405 nm. Q962Y6. Potency, µM (doses to about 114 µM), without a hit: top-dose activity change, negative = inhibition, most hits filed as inhibitors; also: nearly all actives have a fitted effect of over 60% in size
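TGR 20 nM + NADPH 100 uM (dispensed conc.), cpd preinc 15 min RT; start with NADPH (500 uM addition) then DTNB (15 mM addition). Kinetic TNB absorbance, 405 nm filter. Four-parameter Hill fit across titration.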
AmpC inh no detg: inhibitors of E. coli AmpC beta-lactamase without detergent | P00811 | AmpC nitrocefin hydrolysis, absorbance 480 nm, 0.0001% Triton | Potency, µM (titrated, usually from 57.1 µM), inactives show at the highest dose activity change, negative = inhibition, actives largely listed as inhibitors | 330,000 compounds, 0.52% hits | AID 485341;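 also: plate controls were no compound for no effect and no enzyme for full effect; nearly all actives have a fitted effect of over 20% in size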
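20 mM phosphate pH 7.0 + 0.01% (detergent screen) or 0.0001% Triton X-100; 5.3 nM AmpC reagent; cpd preinc 15 min RT; nitrocefin (800 uM stock) to start; A480 q20 s × 4 min; Activity was normalised to no-enzyme and no-compound control wells.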
* marks the source's active call; other numbers are inactive results; ? = inconclusive; nt = no result shown; [ ] = another dose, or the depositor's remark. Unless noted, calls follow the shape of the dose curve; as a rule, active = well fitted curve in the direction sought with a large enough effect; inconclusive = small, poorly fitted or top-dose-only effect, or another doubt; inactive = no such curve, though single readings can be large; an effect the other way counts as inactive or inconclusive. Unless noted, % is scaled to controls: 0 for no effect and ±100 for the full control effect; potency is read from the fitted curve at half-maximal effect.

SMILES | AMA1-RON2 inh | AmpC detergent | RE007 growth inh | Sm TGR block | AmpC inh no detg
O=C(NC(=S)Nc1ccccc1)c1csnn1 | 10.9% | ? | -4.3% | 14.1µM* | -43.2%
Cc1cc(C)nc(SC2CC(=O)N(c3ccc(Cl)cc3)C2=O)n1 (stereo unspecified) | 5.4% | 4.8% | 8.9% | ? | 46.2%
CC(C)C(=O)Nc1cccc(C(=O)Nc2nnc(C(F)(F)F)s2)c1 | nt | 20.6% | nt | 3.5% | nt
CC1C[N+](=C2C=C(N3CCOCC3)CC(C)(C)C2)CC(C)O1 (stereo unspecified) | 2.7% | 3.7% | 10.3% | 2.6% | -25.0%
N#CC1=C(N)N(c2ccc(Br)cc2)C2=C(C(=O)CCC2)C1c1cccnc1 (stereo unspecified) | 58.6% | -3.6% | 4.9% | 39.8µM* | -19.5%
COc1ccc2c(c1)c1c(c(=O)n(-c3ccccc3C)c(=O)n1CC(N)=O)n2C | nt | 28.5% | nt | 1.6% | nt
Cc1cc(C)cc(NC(=O)NCc2noc3ccccc23)c1 | nt | -10.2% | nt | 2.2% | nt
Nc1nc(C(=O)N2CCOCC2)nn1C(=O)c1ccc(Cl)cc1 | 3.9% | -11.4% | -14.6% | 35.5µM* | -9.3%
NCCCn1c(C(=O)c2cc(Cl)c(N)c(Cl)c2)c2ccc(C(F)(F)F)cc2[n+]1[O-] | -0.3% | -1.9% | 1.1% | 44.7µM* | 100.8%
O=C(Nc1ccccn1)c1onc2c1CCCC2 | -1.8% | -17.3% | 10µM* | -3.4% | -15.5%
Cc1ccc(C(C)C)c(OC(C)C(=O)NCC2(N(C)C)CCCCC2)c1 (stereo unspecified) | nt | -10.5% | nt | 42.2% | nt
Cc1ccc(-c2nn(CC(=O)NC3CCCCC3)c3c2cnc2ccc(F)cc23)cc1C | nt | -4.8% | nt | 1.1% | nt
O=c1c(C(c2ccc(Cl)cc2)c2c(O)nc3n(c2=O)CCCS3)c(O)nc2n1CCCS2 | 0.4% | 2.7% | 2.0% | 1.78µM* | -13.9%
N#CC1=C(N)N(c2cccc(Cl)c2)C2=C(C(=O)CCC2)C1c1cc(CN2CCOCC2)cs1 (stereo unspecified) | nt | -5.2% | nt | 2.1% | nt
CC(C)Oc1ccc(C(=O)CCN2CCCCC2)cc1 | -2.8% | 1.1% | 39.8µM* | 0.398µM* | -13.9%
COc1ccc(CNC(=O)C2CCN(c3nnc(-n4cccc4CNc4ccc(C)cc4)s3)CC2)c(OC)c1 | nt | 12.9% | nt | -5.3% | nt
CC(=O)N1CCc2c(sc3c2c(=O)n(CCc2ccccc2)c(=O)n3CC(=O)Nc2ccc(C)c(F)c2)C1 | nt | 12.4% | nt | 6.9% | nt
Cc1ccc(-c2nc(CCNC(=O)C(=O)Nc3ccc(F)cc3F)cs2)cc1 | nt | 1.2% | nt | 11.7% | nt
COc1cccc(N=CC2=C(O)CC(C)(C)CC2=O)c1 | -3.7%[11.6 µM] | -11.4% | ? | -4.3% | 2.6%
CS/C(=C\[N+](=O)[O-])Nc1ccc(OC(F)(F)F)cc1 | -1.0% | 3.7% | -4.0% | 0.282µM* | -19.4%
COc1ccc(N2CCCC2)c(NC(=O)c2ccc(Br)o2)c1 | ? | 10.8% | -7.8% | 44.7µM* | -28.7%
CSc1cccc(NC(=O)c2cc(S(=O)(=O)N3CCc4ccccc43)cn2C)c1 | -9.7% | -16.4% | -1.9% | 1.7% | 10µM*
O=C(O)c1ccc(N=Nc2c(O)[nH]c3ccc(Br)cc23)cc1 | -9.2% | -5.5% | nt | 2.9% | -18.7%
C=C1C(=O)[C@]23C[C@H]1CCC2[C@]1(C)CCC[C@@](C)(C(=O)O)C1C[C@@H]3O (stereo partly specified) | 6.0% | nt | ? | nt | nt
CCOc1ccc2nc(C)cc(Nc3ccccc3OCC)c2c1 | nt | 10.5% | nt | 1.9% | nt
SMILES | AMA1-RON2 inh | AmpC detergent | RE007 growth inh | Sm TGR block | AmpC inh no detg
COc1ccc2cc(-c3ccccc3)ncc2c1 | 7.8% | -9.0% | -10.5% | 0.0% | -4.2%
CCc1ccc(NS(=O)(=O)c2c(-c3ccccc3)csc2C(=O)OC)cc1 | nt | 6.9% | nt | -2.8% | nt
CCc1cccc(CC)c1NC(=O)c1c(C)oc2ccc(O)c(CN3CCOCC3)c12 | nt | 18.0% | nt | -2.2% | nt
COc1ccc(C2=CC3=C(Br)C(=O)C(C)(O)C(=O)C3=CO2)cc1 (stereo unspecified) | -27.0% | -5.6% | ? | 8.91µM* | -25.6%
O=C1CC(N2CCN(c3ccccn3)CC2)C(=O)N1c1ccc(F)cc1 (stereo unspecified) | -0.4% | 2.9% | ? | ? | -4.8%
CCc1ccc(NC(=O)C(=O)N/N=C(\C)CC(=O)Nc2ccc(OC)cc2)cc1 | 71.7% | 1.0% | 6.8% | 44.7µM* | 1.1%
CCn1c(=O)cc(OCC(=O)NCc2ccc(C)o2)c2ccccc21 | -0.8% | -5.0% | -6.3% | 35.5µM* | -0.9%
CCc1ccc2occ(CC(=O)Nc3ccc(C)c(C)c3)c2c1 | nt | -12.9% | nt | 1.7% | nt
COc1ccc(Cl)cc1NC(=O)COC(=O)c1cc(NS(=O)(=O)c2cccs2)ccc1O | 10.3% | -11.8% | -5.5% | -15.8% | 20µM*
COc1ccc(-c2noc(CC(=O)N(C)c3cc(Cl)c(OC)cc3OC)n2)cc1 | nt | 1.2% | nt | -1.0% | nt
Cn1c(=O)c(Oc2cc(Cl)cc(Cl)c2)nc2ccccc21 | 14.4% | 1.7% | 10.0% | -14.9% | 0.398µM*
Cc1cccc2sc(NNC(=O)c3ccc(S(=O)(=O)N4CCc5ccccc5C4)cc3)nc12 | 35.6% | -8.8% | -0.7% | -10.9% | 14.1µM*
CS(=O)(=O)N(CC(N)=O)c1ccc(F)c(Cl)c1 | 21.4% | 1.9% | 7.7% | 1.5% | 0.316µM*
Cc1ccc(C2/C(=C(/O)c3ccc(Br)cc3)C(=O)C(=O)N2Cc2ccco2)o1 (stereo unspecified) | -9.7% | -3.8% | -14.9% | 7.94µM* | -33.5%
CS/C(=N\S(=O)(=O)c1ccc(Cl)cc1)c1ccccc1 | -3.2% | -0.5% | 9.1% | -7.7% | -7.8%
CC(=O)N(C1CC(C)C(C#N)(C#N)C1(C#N)C#N)N(C)C (stereo unspecified) | 4.9% | 2.8% | -15.4% | nt | -2.0%
CCOc1ccc(CCNCc2c(C(=O)O)n(Cc3ccc(C)cc3)c3cc(OC)ccc23)cc1 | nt | -12.5% | nt | -6.2% | nt
CC(C)(CCl)C(=O)Nc1ccc(OC(F)(F)F)cc1 | 2.8% | 8.2% | 1.4% | 38.7% | -15.1%
CCOc1ccc(N(C(=O)CC(C)C)S(=O)(=O)c2ccc3c(c2)oc(=O)n3C)cc1 | nt | -3.1% | nt | 5.4% | nt
O=C(CN1CCN(S(=O)(=O)c2ccc(Cl)cc2)CC1)c1ccc(O)c(O)c1 | 61.2% | -4.5% | 0.2% | 20µM* | -41.6%
CC1Cc2cc(S(=O)(=O)CCC(=O)Nc3ccc(F)cc3)ccc2N1C(=O)C1CC1 (stereo unspecified) | nt | 1.1% | nt | 0.3% | nt
CC(=O)NNC(=O)c1[nH]c2ccc(Cl)cc2c1-c1ccccc1 | 71.7% | 4.9% | 0.1% | -2.2% | 82.7%
CCC(=O)Nc1cccc(NC(=S)NC(=O)c2cccs2)c1 | 78.2% | -5.4% | -5.2% | 25.1µM* | -37.4%
CN1CCN(C(c2ccccn2)c2cc(Cl)c3cccnc3c2O)CC1 (stereo unspecified) | -75.3% | -1.1% | ? | 1.26µM* | 25.6%
